HSP90 refold inh – HSP90 refolding inhibition in rabbit reticulocyte lysate. luciferase refolding luminescence, 3 h. inhibition, % at 5.6 µM. actives 0.91% (n = 290,000);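 active = inhibition above the screen-wide mean plus 3 SD, computed separately per campaign, cut at about 16% in these data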;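 also: 0% = DMSO wells and 100% = 60 µM geldanamycin wells; inhibitors lower the luminescence because luciferase stays unfolded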
DAX1 inh – inhibitors of human orphan nuclear receptor DAX1 (NR0B1) | P51843 | actives 0.99% (n = 340,000) | HEK293 Gal4-DAX1 luciferase reporter, luminescence | inhibition, % at 6.75 µM;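 active = inhibition above the mean over all tested compounds plus 3 SD, cut at about 4.2% in these data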;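 also: 0% = DAX1-transfected cells with DMSO and 100% = empty-vector control cells with DMSO; inhibition shows as a rise in luminescence from relieved DAX1 repression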
HSF-1 act – increases HSF-1 driven luciferase reporter signal. activation, % at 9 µM. NIH3T3-HGL HSF-1 luciferase reporter, MG132, 8 h; 100% = twice DMSO control signal. actives 1.7% (n = 300,000);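 active = mean replicate activation of at least 50% with a set share of replicates each reaching 50%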;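 also: 0% = median of the neutral control wells and 100% = twice that signal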
GAA850 FXN act – increases GAA850 frataxin promoter reporter activity. HEK293 lucGAA850 FXN promoter luciferase reporter, 24 h; percent of 10 µM SAHA response. activation, % at 6 µM. actives 0.56% (n = 360,000). AID 540364;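 active = activation above the average of all compounds screened plus 3 SD, cutoff fixed separately per campaign, cut at about 7.5% in these data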;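 also: 0% = DMSO wells and 100% = 10 µM SAHA wells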
AHR act – human AHR activation; P35869; AHR-responsive luciferase reporter cells, luminescence; activation, % at 5 µM; actives 2.5% (n = 320,000); AID 2796; in the data active = activation above about 47%;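 also: 0% = vehicle wells and 100% = reference agonist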
HSF1 inhib – HSF1 inhibition | NIH3T3-HGL HSE-luciferase, MG132-induced, luminescence 8 h; hits give low values | AID 2098 | activity change, negative = inhibition, % at 7.5 µM (by protocol) | actives 0.77% (n = 300,000);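 active = more than half of replicate wells show activity change below -50%, luminescence cut by over half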;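 also: luciferase reports HSF-1 transcriptional activity via heat shock element; 0% = median of DMSO wells and -100% = zero luminescence signal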
AHR act cf – confirmation of human aryl hydrocarbon receptor activators | shares compounds with AHR act | human cells, AHR-responsive luciferase reporter, luminescence | activation, % at 9 µM | actives 87% (n = 2,300) | AID 2845; in the data active = activation above about 49%;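 also: HepG2 hepatoma cells carrying a DRE-driven firefly luciferase reporter; 0% = vehicle wells and 100% = reference agonist wells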
PXR counter – PXR activation, counter-screen for AHR activators; shares compounds with AHR act; cell-based PXR reporter, luciferase luminescence; activation, % at 11.6 µM; actives 88% (n = 2,300); AID 434939; in the data active = activation above about 11%;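 also: human hepatoma DPX-2 cells expressing full-length human PXR; 0% = DMSO and 100% = reference agonist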
Target sequence (O75469 whole entry, looked up): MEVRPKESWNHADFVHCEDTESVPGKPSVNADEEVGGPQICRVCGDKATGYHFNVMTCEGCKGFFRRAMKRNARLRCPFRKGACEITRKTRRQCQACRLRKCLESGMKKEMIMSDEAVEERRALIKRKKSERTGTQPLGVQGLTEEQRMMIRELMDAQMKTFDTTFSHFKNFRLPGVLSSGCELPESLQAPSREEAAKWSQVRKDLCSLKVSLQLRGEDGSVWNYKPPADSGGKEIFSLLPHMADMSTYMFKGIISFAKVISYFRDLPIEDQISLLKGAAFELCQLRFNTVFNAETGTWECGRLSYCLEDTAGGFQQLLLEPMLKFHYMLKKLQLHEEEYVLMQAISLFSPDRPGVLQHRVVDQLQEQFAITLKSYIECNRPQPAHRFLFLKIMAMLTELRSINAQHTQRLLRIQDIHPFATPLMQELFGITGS
The depositor's hits bear a star. Shown are actives, neighbours in structure and some others; about 5.9% of the full set was active somewhere.

For CSCCC(NS(=O)(=O)c1ccc(C)cc1)C(=O)NNC(=O)c1csc(N2CCOCC2)n1 (stereo not given) the results were HSP90 refold inh -5, DAX1 inh -1, HSF-1 act 3, GAA850 FXN act -1 and HSF1 inhib 3.
Screening Cc1ccc(NC(=S)N2CCN(CCN3C(=O)c4cccc5cccc(c45)C3=O)CC2)cc1 returned HSP90 refold inh 0, DAX1 inh 0, HSF-1 act 29, GAA850 FXN act 0, AHR act 107*, HSF1 inhib 0, AHR act cf 110* and PXR counter 57*.
For CCCC(=O)N(Cc1cccnc1)c1nc2c(OC)ccc(Cl)c2s1 the results were HSP90 refold inh -5, DAX1 inh 0, HSF-1 act 24, GAA850 FXN act 1, AHR act 5 and HSF1 inhib 14.
`NNC(=O)c1ccc2nc(-c3ccc(Br)cc3)cn2c1` gave HSP90 refold inh 7, DAX1 inh 1, HSF-1 act 10, GAA850 FXN act 1, AHR act 100*, HSF1 inhib -1, AHR act cf 50* and PXR counter 21*.
For COC(=O)c1cc(=O)n(Cc2ccc3c(c2)OCO3)c(=Nc2ccc(F)cc2)s1 the results were HSP90 refold inh 1, DAX1 inh 1, HSF-1 act -5, GAA850 FXN act 0, AHR act 2 and HSF1 inhib -9.
For CC(C)(C)CCN1CCC(CN2CCNC(=O)C2=O)CC1 the results were DAX1 inh -1 and GAA850 FXN act 0.
Screening CCCCc1cc2c(c(NC(C)=O)n1)c(=O)oc1ccccc12 returned HSP90 refold inh -2, HSF-1 act 18, AHR act 94*, HSF1 inhib -3 and AHR act cf 99*.
Screening N#Cc1ccsc1NC(=O)COC(=O)c1ccc(NC(N)=O)cc1 returned HSP90 refold inh 3, DAX1 inh 1, HSF-1 act 35, GAA850 FXN act 6, AHR act 13 and HSF1 inhib 19.
For CCc1nnc(N/N=C/c2ccc(O)c(OC)c2)n1N the results were HSP90 refold inh 0, DAX1 inh 1, HSF-1 act 39, GAA850 FXN act -1, AHR act 6 and HSF1 inhib 20.
COC(=O)N/N=C/c1cn(Cc2ccccc2Cl)c2ccccc12 was read as HSP90 refold inh 0, DAX1 inh -1, HSF-1 act -11, GAA850 FXN act 1, AHR act 83*, HSF1 inhib 1, AHR act cf 64* and PXR counter 70*.
`CCN(CC(=O)Nc1ccc(NC(C)=O)cc1)C(=O)c1cn(-c2ccccc2)nc1-c1cccs1` gave DAX1 inh -1 and GAA850 FXN act 1.
FC(F)(F)c1cnc(N/N=C/c2ccncc2)c(Cl)c1 was read as HSP90 refold inh 1, DAX1 inh -1, HSF-1 act -5, GAA850 FXN act 2, AHR act 93*, HSF1 inhib -4, AHR act cf 75* and PXR counter 18*.
`CCCC(C)C(=O)Nc1nc(C)c(-c2csc(Nc3cc(Cl)ccc3C)n2)s1` (stereo not given) gave HSP90 refold inh 0, DAX1 inh -1, HSF-1 act -5, GAA850 FXN act 0, AHR act 41 and HSF1 inhib 3.
Brc1ccc2ncnc(Nc3ccc(N4CCOCC4)cc3)c2c1 was read as HSP90 refold inh -3, DAX1 inh -2, HSF-1 act -32, GAA850 FXN act -9, AHR act 92*, HSF1 inhib -28 and AHR act cf 63*.
`c1ccc(-c2csc(Nc3cccnc3)n2)cc1` gave HSP90 refold inh 3, DAX1 inh 1, HSF-1 act -3, GAA850 FXN act 5, AHR act 31 and HSF1 inhib 5.

From PubChem
